Only a selection was taken, and hits are over-represented in it overall.
nsP2pro inh: Primary qHTS for inhibitors of NSP2Pro chikungunya virus (CHIKV); actives 1.1% (n = 31,000); AID 1964107, 2024; FRET peptide cleavage, nsP2pro, fluorescence 1 h; Potency, µM (top dose mostly 24.9 µM), for the others: at the highest dose activity change, negative = inhibition, hits mostly inhibitors; Polyprotein P1234 (Chikungunya virus (strain S27-African prototype)), Q8JUX6; further: nearly all actives have a fitted effect of over 60% in size
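FRET cleavage of 2.5 uM peptide 2 by 150 nM CHIKV protease domain at pH 8.0 (Tris, Tween 20). Compounds at 7 concentrations (up to 25 uM) preincubated 15 min. Fluorescence read after 1 h at room temperature.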
nsP2 cell sec: Secondary cell base assay for inhibitors of NSP2Pro Chikungunya virus (CHIKV); shares compounds with nsP2pro inh; cell-based CHIKV nsP2 protease reporter assay; actives 10% (n = 450); AID 1964100, 2024; Potency, µM (doses to about 51.1 µM), for inactives: top-dose activity change, negative = inhibition, hits mostly inhibitors; further: nearly all actives have a fitted effect of over 70% in size
NSP2 full ctr: Selectivity profile for inhibitors of NSP2Pro chikungunya virus (CHIKV): Full length NSP2 enzyme counterscreen (CHIKV-NSP2); shares compounds with nsP2pro inh; Full-length CHIKV NSP2 protease enzymatic counterscreen; actives 39% (n = 410); Potency, µM (series often up to 50.7 µM), inactives show top-dose activity change, negative = inhibition, most hits filed as inhibitors; further: nearly all actives have a fitted effect of over 65% in size
Furin counter: Selectivity profile for inhibitors of NSP2Pro chikungunya virus (CHIKV): Human furin counterscreen; shares compounds with nsP2pro inh; Recombinant human furin enzymatic counterscreen, fluorogenic substrate; Potency, µM (titrated, usually from 50.6 µM), for the others: top-dose activity change, negative = inhibition, actives largely listed as inhibitors; actives 6% (n = 410); AID 1964102, 2024
NS23 peptide cs: Selectivity profile for inhibitors of NSP2Pro chikungunya virus (CHIKV): Endogenous NS2/3 peptide Counterscreen | shares compounds with nsP2pro inh | Purified CHIKV nsP2 protease, endogenous NS2/3 peptide cleavage | Potency, µM (highest dose often 51 µM), for the others: at the top dose activity change, negative = inhibition, most hits filed as inhibitors | actives 34% (n = 410) | AID 1964103, 2024; further: nearly all actives have a fitted effect of over 55% in size
Papain counter: Selectivity profile for inhibitors of NSP2Pro chikungunya virus (CHIKV): Papain Counterscreen; shares compounds with nsP2pro inh; purified papain protease activity, enzymatic inhibition; Potency, µM (doses to about 51 µM), for inactives: at the top dose activity change, negative = inhibition, hits mostly inhibitors; actives 5% (n = 410); AID 1964104, 2024
Target sequence (P00784 whole entry, looked up): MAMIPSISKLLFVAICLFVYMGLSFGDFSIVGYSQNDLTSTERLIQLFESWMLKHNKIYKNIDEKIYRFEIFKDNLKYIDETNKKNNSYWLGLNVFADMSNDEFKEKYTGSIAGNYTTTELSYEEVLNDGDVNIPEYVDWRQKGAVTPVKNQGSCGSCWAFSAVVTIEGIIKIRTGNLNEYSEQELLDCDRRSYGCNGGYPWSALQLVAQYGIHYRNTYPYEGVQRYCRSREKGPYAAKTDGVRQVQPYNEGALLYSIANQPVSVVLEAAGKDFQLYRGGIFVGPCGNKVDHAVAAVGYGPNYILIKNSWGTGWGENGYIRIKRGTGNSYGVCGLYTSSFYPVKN
nsP2pro conf qHTS: Confirmatory qHTS for inhibitors of NSP2Pro chikungunya virus (CHIKV); shares compounds with nsP2pro inh; CHIKV nsP2 protease enzymatic activity, qHTS; Potency, µM (top dose mostly 25.5 µM), for the others: at the top dose activity change, negative = inhibition, most hits filed as inhibitors; actives 43% (n = 410); further: nearly all actives have a fitted effect of over 75% in size
HCV NS3 counter: Selectivity profile for inhibitors of NSP2Pro chikungunya virus (CHIKV): NS34A-HCV Counterscreen. actives 20% (n = 410). Potency, µM (doses to about 50.9 µM), usual class: inhibitors. shares compounds with nsP2pro inh. HCV NS3/4A protease biochemical counterscreen. AID 1964106, 2024; further: nearly all actives have a fitted effect of over 55% in size
* hit, by the source's call; i = inactive; ? = inconclusive; ! = not active in a repeat; [ ] = dose if it differs, or a comment. The call rests on the fitted dose curve. On the % scale 0 is the no-effect control and ±100 the full control effect; potency means the concentration at half of the fitted maximal effect.

SMILES	nsP2pro inh	others
Cc1c(N)nc([C@H](CC(N)=O)NC[C@@H](N)C(N)=O)nc1C(=O)N[C@H](C(=O)N[C@@H](C)[C@H](O)[C@@H](C)C(=O)N[C@@H](C(=O)NCCc1nc(-c2nc(C(=O)NCCC[S+](C)C)cs2)cs1)[C@@H](C)O)C(O[C@H]1O[C@H](CO)[C@H](O)[C@@H](O)[C@H]1O[C@H]1O[C@H](CO)[C@@H](O)[C@H](OC(N)=O)[C@@H]1O)c1cnc[nH]1 (stereo partly drawn)	97%
Cn1cnc(CCNc2ncnc3ccc(-c4ccc5c(c4)OCO5)cc23)c1	i
O=[N+]([O-])c1ccc(S(=O)(=O)N2CCN(c3ccnc4cc(Cl)ccc34)CC2)c([N+](=O)[O-])c1	?	nsP2 cell sec=5.6µM*;NSP2 full ctr=?;Furin counter=-10%;NS23 peptide cs=4.1µM*;Papain counter=-17%;nsP2pro conf qHTS=?;HCV NS3 counter=i
CN(C)CCc1c[nH]c2ccc(CN3CCN(C)S3(=O)=O)cc12	?	nsP2 cell sec=14%;NSP2 full ctr=-4%;Furin counter=2%;NS23 peptide cs=-6%;Papain counter=0%;nsP2pro conf qHTS=-25%;HCV NS3 counter=i
O=c1cc(-c2cccnc2)oc2c(NCCc3ccccn3)nccc12	-21%[39.2 µM]
CCN1CCCN(S(=O)(=O)c2cccs2)CC12CCOCC2	5%
Cc1ccc(OCCn2c(CCNC(=O)CCc3ccc(N)cc3)nc3ccccc32)cc1	-20%
N#Cc1cccc(-c2nc(-c3cccnc3)no2)c1	-4%[10 µM]
C[C@H](N)[C@H](O)c1ccc(O)c(O)c1	?	nsP2 cell sec=-65%;NSP2 full ctr=?;Furin counter=-10%[17.3 µM];NS23 peptide cs=9µM*;Papain counter=-9%[17.2 µM];nsP2pro conf qHTS=?;HCV NS3 counter=0.052µM*
Cc1ccc2nc3sc(C(=O)NC4CCC(O)CC4)cc3cc2c1 (stereo not drawn)	4%
Cc1ccc(C(c2sc3nc(-c4ccco4)nn3c2O)N2CCOCC2)cc1 (stereo not drawn)	?	nsP2 cell sec=-14%;NSP2 full ctr=-7%;Furin counter=-9%;NS23 peptide cs=1%;Papain counter=-19%;nsP2pro conf qHTS=-23%;HCV NS3 counter=i
[Mn].[O]=[Mn][OH].[O]=[Mn][OH]	-3%
Cc1ccc([S+](=O)([O-])N2CCCC2C(=O)N2CCC3(CC2)CC(=O)Nc2ccccc2O3)cc1 (stereo not drawn)	-1%
Cc1ccc(-c2ccc(=O)n(CC(=O)NCCCc3ccccc3)n2)cc1	-6%
Fc1ccccc1-c1nc(-c2cccc(-c3nn[nH]n3)c2)no1	i
C=C1C(=O)O[C@@H]2[C@H]1CC(=O)[C@H](C)[C@@](O)(C(=O)/C=C/C)[C@H]2OC(=O)C(C)CC (stereo partly drawn)	?	nsP2 cell sec=?;NSP2 full ctr=?;Furin counter=5%[33.5 µM];NS23 peptide cs=13µM*;Papain counter=-5%[33.5 µM];nsP2pro conf qHTS=?;HCV NS3 counter=i
O=C(NC1CC1)c1ccc2nnc(C3CCCC3)n2c1	i
Nc1nc(N)c2nc(-c3cccc(O)c3)cnc2n1	21%
CC(C)c1ccc(-n2cc(CN3CCCC(O)(CN(C)C)C3)cn2)cc1 (stereo not drawn)	i
CC(C)(C)OC(=O)N1CCN(c2ccc(NCc3ccc(-c4ccc(C#N)cc4)o3)cc2)CC1	-8%
CNC(=O)[C@@H]1CN(C(=O)Cc2cc(C)no2)C[C@H]1COC	5%
NS(=O)(=O)C#Cc1ccccc1	7.9µM*	nsP2 cell sec=?;NSP2 full ctr=13µM*;Furin counter=-7%;NS23 peptide cs=?;Papain counter=-7%;nsP2pro conf qHTS=6.3µM*;HCV NS3 counter=i
NC(=O)c1ccc(Cc2c(-c3cccc(-c4ccccc4)c3)[nH]n(-c3nc(C(=O)O)cs3)c2=O)cc1	i
CCC(C(=O)O)[C@H]1CC[C@H](C)[C@H]([C@@H](C)[C@H](O)[C@H](C)C(=O)[C@H](CC)[C@H]2OC3(C=C[C@@H](O)[C@]4(CC[C@@](C)([C@H]5CC[C@](O)(CC)[C@H](C)O5)O4)O3)[C@H](C)C[C@@H]2C)O1 (stereo partly drawn)	-4%
COc1ccc(CCC(=O)N2CCC(Cc3nc(-c4ccc(OC)cc4)no3)CC2)cc1	-2%
SMILES	nsP2pro inh	others
Cn1c(C(=O)Nc2ccc3c(c2)OCO3)cc2c1CCN(Cc1cccc(F)c1)C2	-9%
C/C(=C\CC/C(C)=C/CC[C@]1(C)CCc2cc(O)cc(C)c2O1)CC/C=C(\C)C(=O)O	82%[10 µM]
O=c1oc2cc(O)ccc2c2ccc(O)cc12	-8%
CC1CC2(O)OC(=O)C3=C2C(CCC3)[C@@]12C[C@@H](c1ccoc1)OC2=O (stereo partly drawn)	?	nsP2 cell sec=-6%[33.5 µM];NSP2 full ctr=?;Furin counter=-9%[33.5 µM];NS23 peptide cs=?;Papain counter=-10%[33.5 µM];nsP2pro conf qHTS=-38%[16.7 µM];HCV NS3 counter=1.8µM*
C=CC(=O)Nc1ccc(CN2C(=O)N(c3cc(OC)cc(OC)c3)Cc3cnc(Nc4ccc(N5CCN(C)CC5)cc4)nc32)cc1	45%
CCCS(=O)(=O)Nc1ccc(=O)n2c1[C@@H]1C[C@@H](CN(C(=O)c3ccc(OC)cc3)C1)C2	-9%
CN1CCCCCC(O)c2cc(C(=O)N3CCN(c4ccc(F)cc4)CC3)ccc21 (stereo not drawn)	-16%
O=C(OC[C@H]1O[C@@H](OC(=O)c2cc(O)c(O)c(O)c2)[C@H](O)[C@@H](OC(=O)c2cc(O)c(O)c(O)c2)[C@@H]1O)c1cc(O)c(O)c(O)c1	14%
Cc1cc(C)cc(N2CCN(C(=S)Nc3cc(C)cc(C)n3)CC2)c1	-2%
CC1=C(C(=O)O)N2C(=O)[C@@H](NC(=O)[C@H](N)c3ccccc3)[C@H]2SC1	0.31µM*	nsP2 cell sec=-6%;NSP2 full ctr=0%;Furin counter=-9%;NS23 peptide cs=1%;Papain counter=-10%;nsP2pro conf qHTS=-21%;HCV NS3 counter=i
O=C(O)c1ccc(-c2ccc3ncnc(N4CCOCC4)c3c2)o1	0%
Cc1ncc(CO)c(C=O)c1O	0%
O=C(CNC(=O)c1ccc(-c2cccc(C(F)(F)F)c2)cc1)NCC(F)(F)F	i
CCCCCS(=O)(=O)c1oc(-c2cccs2)nc1S(=O)(=O)c1ccc(C)cc1	-16%
Cc1cccc(-c2noc(CCCC(=O)NCc3ccco3)n2)c1	-28%
O=C(Nc1ccc(Cl)c(Cl)c1)Nc1ncc(-c2ccncc2)s1	-1%
COc1ccc2oc(NC3=NC(c4[nH]ncc4Cl)C4=C(CCCC4=O)N3)nc2c1 (stereo not drawn)	i
Cc1cn(C[C@H](NC(=O)c2cccc(F)c2)C(=O)O)c(=O)[nH]c1=O	i
Cc1ccc(-c2cc(C(=O)Nc3ccc(-n4cccn4)cc3)c3ccccc3n2)cc1C	i

Screening results from PubChem BioAssay.
